DT40 TDP1 CPT: qHTS for Inhibitors of human tyrosyl-DNA phosphodiesterase 1 (TDP1): qHTS in cells in presence of CPT. 420,000 compounds, 12% hits. chicken DT40 Tdp1-/-;hTDP1 cells + 20 nM CPT, ATP luminescence, 48 h. Potency, µM (doses to about 46.2 µM), actives largely listed as inhibitors; also: nearly all actives have a fitted effect of over 55% in size
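Cell growth measured by CellTiter-Glo luminescence after a minimum 48 h, 37 C compound exposure with 20 nM CPT in Tdp1-knockout DT40 cells stably expressing hTDP1, seeded 400/well; qHTS titration format.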
DT40 TDP1 no CPT: qHTS for Inhibitors of human tyrosyl-DNA phosphodiesterase 1 (TDP1): qHTS in cells in absence of CPT; DT40 Tdp1-/- hTDP1 cells, no CPT, ATP luminescence, 48 h; Potency, µM (doses to about 46.2 µM), usual class: inhibitors; 420,000 compounds, 15% hits; AID 686978, 2013; also: nearly all actives have a fitted effect of over 55% in size
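A cellular qHTS used chicken DT40 cells lacking endogenous Tdp1 but carrying stably transfected human TDP1. Compounds were applied without camptothecin, and cell growth kinetics were judged by ATP-dependent luminescence after ≥48 hr.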
HepG2 viability: qHTS for Inhibitors of TGF-b: Cytotox Counterscreen. Potency, µM (top dose mostly 46.1 µM), most hits filed as cytotoxic. HepG2 CAGA-GFP viability, ATP luminescence, 18 h. AID 588856, 2011. 410,000 compounds, 0.76% hits
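HepG2 CAGA-GFP cells (1000/well, DMEM with 1% FBS) received compound, then TGF-beta at 500 pg/mL final, and were incubated 18 hours at 37 degrees C. Viability was read by CellTiter-Glo luminescence. Media-only wells were set as complete cell-killing and DMSO as no toxicity.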
TGFb SMAD3 inh: qHTS for Inhibitors of TGF-b. 410,000 compounds, 1.2% hits. HepG2 CAGA-GFP TGF-b/SMAD3 reporter, GFP fluorescence, 18 h; TGF-beta stimulated, 500 pg/mL final. Potency, µM (series often up to 46.1 µM), actives largely listed as inhibitors; also: nearly all actives have a fitted effect of over 65% in size
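Per well, imaged GFP fluorescence of HEPG2 CAGA-GFP cells gives the signal; cells get compound, then TGF-beta (500 pg/mL final), 18 h at 37 degrees C; %Activity versus -TGF-beta and +DMSO controls.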
IL1B secr inh: qHTS for Inhibitors of Inflammasome Signaling: IL-1-beta AlphaLISA Primary Screen; activity change, % at 57.5 µM; THP-1 LPS/ATP IL-1B secretion, AlphaLISA, 16 h; active compounds read low; 360,000 compounds, 4.7% hits; in the data active = activity change below about -50%; inconclusive = mostly about -30% to -49%
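Secreted IL-1B measured by AlphaLISA bead assay after 16 h compound exposure of THP-1 cells; compounds (final up to 57.5 uM) added 1 h before LPS (250 ng/mL) and ATP (1.25 mM) stimulation; lower signal means less secretion.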
TDP1 block: qHTS Assay for Inhibitors of Tyrosyl-DNA Phosphodiesterase (TDP1); Tyrosyl-DNA phosphodiesterase 1 (Homo sapiens), Q9NUW8; recombinant TDP1, AlphaScreen DNA substrate cleavage; Potency, µM (doses to about 130 µM), most hits filed as inhibitors; 350,000 compounds, 0.28% hits; AID 485290, 2010; also: nearly all actives have a fitted effect of over 40% in size
Target sequence (Q9NUW8 whole entry, looked up): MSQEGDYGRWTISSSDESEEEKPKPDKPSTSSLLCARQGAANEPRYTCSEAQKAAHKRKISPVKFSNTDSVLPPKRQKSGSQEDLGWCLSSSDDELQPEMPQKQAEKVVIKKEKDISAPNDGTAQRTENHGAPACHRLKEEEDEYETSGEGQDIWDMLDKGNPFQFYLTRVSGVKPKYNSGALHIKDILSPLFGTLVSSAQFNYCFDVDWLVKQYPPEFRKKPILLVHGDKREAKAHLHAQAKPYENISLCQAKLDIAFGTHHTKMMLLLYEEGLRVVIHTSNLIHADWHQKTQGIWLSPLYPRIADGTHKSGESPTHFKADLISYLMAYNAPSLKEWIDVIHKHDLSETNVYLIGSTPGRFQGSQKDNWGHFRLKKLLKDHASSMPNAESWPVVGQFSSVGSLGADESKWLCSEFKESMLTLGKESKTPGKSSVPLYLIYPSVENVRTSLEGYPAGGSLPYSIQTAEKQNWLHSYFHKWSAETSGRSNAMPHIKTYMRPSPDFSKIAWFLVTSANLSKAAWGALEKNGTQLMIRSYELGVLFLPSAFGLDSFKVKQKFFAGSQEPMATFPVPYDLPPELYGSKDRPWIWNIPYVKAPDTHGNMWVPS
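Recombinant human Tdp1 (E. coli-expressed, 1 nM final) preincubated with compounds 15 min at room temperature, then 5'-biotin/3'-phosphotyrosine-FITC DNA substrate (15 nM final) added for 5 min. AlphaScreen beads (10 ug/ml final) added 10 min; cleavage lowers signal.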
Numbers stand for hits; - = inactive; ? = inconclusive; . = no result shown; [ ] = remark or other dose. This is a sample that favours compounds with a hit; in the whole collection about 18% have one here. Unless noted, calls follow the shape of the dose curve; as a rule, active = well fitted curve in the direction sought with a large enough effect; inconclusive = small, poorly fitted or top-dose-only effect, or another doubt; inactive = no such curve, though single readings can be large; an effect the other way counts as inactive or inconclusive.

SMILES	DT40 TDP1 CPT	DT40 TDP1 no CPT	HepG2 viability	TGFb SMAD3 inh	IL1B secr inh	TDP1 block
COCC(C)n1c(C)cc(C(=O)CSc2ncccn2)c1C (stereo not given)	-	-	-	-	-	-
N=c1c(S(=O)(=O)c2ccccc2)cc2c(=O)n3ccccc3nc2n1Cc1ccco1	?	21µM	-	-	-79	-
N#C/C(=C\c1cn(-c2ccccc2)nc1-c1cccnc1)c1nnc2n1CCCCC2	?	?	-	-	-61	-
COc1ccc(-n2cc(CNCc3cnc4ccccn34)c(-c3cccc(F)c3)n2)cc1	?	?	-	-	-73	.
COc1ccc(Cl)cc1NCCC(O)c1ccc(F)cc1 (stereo not given)	18µM	9.2µM	-	?	-	.
Cc1ccccc1NC(=O)C(C)OC(=O)C1CCCO1 (stereo not given)	-	-	-	-	-	.
O=C(Nc1ccc(OC(F)F)c(Cl)c1)c1cccc(OC(F)F)c1	?	?	-	?	-54.5	.
Cc1cc(C)c(S(=O)(=O)Nc2ccc(N(C)C)cc2)c(C)c1-n1cnnn1	29µM	16µM	-	-	-	.
O=C(O)c1ccccc1C(=O)OC1CCCC2CCCC21 (stereo not given)	-	-	-	-	-	.
COc1ccc(-c2[nH]ncc2CN2CCN(C(=O)c3cccs3)CC2)c(F)c1	-	-	-	-	-	-
CCOC(=O)c1sc2nc(CC(=O)OC)nc(NCC(=O)OC)c2c1C	-	-	-	-	-	-
COc1cccc(CC2(CO)CCCN(Cc3ccc(C)s3)C2)c1 (stereo not given)	-	?	-	-	-	.
COC(=O)Cc1ccc(NC(=S)NCc2ccccc2OC)cc1	?	?	-	-	-	-
O=C(COC(=O)/C=C/c1ccc(S(=O)(=O)N2CCOCC2)cc1)NCc1ccc(F)cc1	3.7µM	12µM	-	-	-	-
O=C(N/N=C/c1ccc2c(c1)OCO2)c1cccc2ccccc12	2.06µM	3.26µM	-	-	-	-
CCC1CCCCN1CCCNC(=O)c1ccc2c(c1)N(Cc1ccc(Cl)cc1)C(=O)c1ccccc1S2(=O)=O (stereo not given)	23.1µM	23.1µM	11.2µM	?	.	-
COc1ccc(-n2c(NN)nc3sc4c(c3c2=O)CCCC4)cc1	-	?	-	-	-	-
CCCCCN1C(C(=O)c2ccccc2)=C(NC(=O)c2ccc(OC)cc2)c2ccccc2S1(=O)=O	?	23µM	-	-	.	-
COc1ccc(C(=O)NCC(c2cccs2)S(=O)(=O)c2cccs2)cc1 (stereo not given)	?	16µM	-	?	.	-
O=c1[nH]c2ccccc2cc1CN(Cc1cccnc1)S(=O)(=O)c1ccc([N+](=O)[O-])cc1	-	?	-	-	-	-
CC(=O)C[C@@H](O)CC(=O)[C@@H]1OC(=O)CCCCCc2ccccc21	-	-	-	-	-	-
COCCCNc1oc(-c2ccc(COc3ccc(Cl)cc3)o2)nc1C#N	16µM	?	-	?	.	-
CCOC(=O)C1CCCN(C(=O)c2cc(OC)ccc2Br)CC1 (stereo not given)	?	-	-	-	-	.
CC(C)NC(=O)COC(=O)CNC(=O)C1CCCCC1	-	-	-	-	.	-
Cc1c(NC(=O)C23CC4CC(CC(Br)(C4)C2)C3)c(=O)n(-c2ccccc2)n1C	-	-	-	-	-	-
SMILES	DT40 TDP1 CPT	DT40 TDP1 no CPT	HepG2 viability	TGFb SMAD3 inh	IL1B secr inh	TDP1 block
CC(=C\c1ccccc1)/C=C1/SC(=S)N(CCC(=O)Nc2ccccn2)C1=O	.	.	.	.	.	-
COc1ccc(/C=C2\CCCC3C2=NN(C(=O)CSc2n[nH]c(N)n2)C3c2ccc(OC)cc2)cc1 (stereo not given)	23µM	?	-	-	-	-
O=Cc1[nH]c2ccccc2c1N(C(=O)CCl)c1ccccc1	10.3µM	14.6µM	-	?	.	-
COc1ccc(-c2csc(-c3ccc(O)cc3)n2)cc1	7.3µM	6.5µM	-	?	-	-
O=C(C=Cc1cccc(O)c1)c1ccccc1O	?	14.6µM	-	?	-93.1	.
c1ccc2c(c1)Nc1nccnc1S2	?	-	-	-	-	-
N#Cc1c(N)nc(SCC(=O)OCc2ccccc2)c(C#N)c1-c1ccco1	-	-	-	-	-	-
Cc1ccc(NC(=O)CN(C)C(=O)COc2ccc(C(=O)c3ccc(F)cc3)cc2)cc1	-	21µM	-	?	-	-
CC(NC(=O)CCNC(=O)c1ccc(C(C)(C)C)cc1)c1ccccc1 (stereo not given)	?	?	-	-	-	-
O=C(CCCc1ccccc1)c1ccccc1	-	-	-	-	-	35µM
CCOC(=O)CNC(=O)CSc1ncnc2c1cnn2-c1ccc(Cl)cc1	-	-	-	-	-	-
O=C(c1ccc(CSc2nc3ccncc3n2Cc2ccc(F)cc2)cc1)N1CCCCCC1	?	?	-	?	.	-
O=[N+]([O-])c1cccc(S(=O)(=O)N2CCN(c3nc(-c4cccs4)nc4ccccc34)CC2)c1	-	-	-	-	.	-
CC(=O)Nc1cc(-c2ccc(C(=O)NC3CC3)cc2)cn2c(-c3cccc(C(F)(F)F)c3)cnc12	?	23µM	-	-	-53	.
CCOC(=O)N1CCC(NC(=O)c2cc(S(=O)(=O)N3CCc4ccccc43)cn2C)CC1	-	-	-	-	-	-
O=C(NCCCN1CCOCC1)c1ccc2c(c1)N(Cc1ccccc1)C(=O)c1ccccc1S2	?	?	-	-	?	-
COc1ccccc1C1=NN(C(=S)Nc2ccccc2)C(c2ccco2)C1 (stereo not given)	?	?	-	-	-	-
CC(C)C[C@@H]1NC(=O)[C@H](CCCN)NC(=O)[C@H](C(C)C)NC(=O)[C@@H]2CCCN2C(=O)[C@@H](Cc2ccccc2)NC(=O)[C@H](CC(C)C)NC(=O)[C@H](CCCN)NC(=O)[C@H](C(C)C)NC(=O)[C@@H]2CCCN2C(=O)[C@@H](Cc2ccccc2)NC1=O	0.41µM	0.15µM	.	.	.	.

Source: PubChem BioAssay (National Center for Advancing Translational Sciences (NCATS))
